Reference: article PMC7862700, “An all-to-all approach to the identification of sequence-specific readers for epigenetic DNA modifications on cytosine”

How the values were obtained:
Experiment in all cases: DAPPL (digital affinity profiling via proximity ligation, sequencing); 10 mM Tris-HCl pH 7.5, 50 mM NaCl, 1 mM DTT, 4% glycerol, room temperature, 30 min; GST-TFs on glutathione beads, 16-mer random dsDNA library, 0.1% formaldehyde crosslink after washing; high values mean tight binding
[1] = target: T1, FLI1 (Homo sapiens, UniProt Q01543 1-452); conditions: protein: recombinant; tags: N-terminal GST; dsDNA, one strand shown
T1 sequence: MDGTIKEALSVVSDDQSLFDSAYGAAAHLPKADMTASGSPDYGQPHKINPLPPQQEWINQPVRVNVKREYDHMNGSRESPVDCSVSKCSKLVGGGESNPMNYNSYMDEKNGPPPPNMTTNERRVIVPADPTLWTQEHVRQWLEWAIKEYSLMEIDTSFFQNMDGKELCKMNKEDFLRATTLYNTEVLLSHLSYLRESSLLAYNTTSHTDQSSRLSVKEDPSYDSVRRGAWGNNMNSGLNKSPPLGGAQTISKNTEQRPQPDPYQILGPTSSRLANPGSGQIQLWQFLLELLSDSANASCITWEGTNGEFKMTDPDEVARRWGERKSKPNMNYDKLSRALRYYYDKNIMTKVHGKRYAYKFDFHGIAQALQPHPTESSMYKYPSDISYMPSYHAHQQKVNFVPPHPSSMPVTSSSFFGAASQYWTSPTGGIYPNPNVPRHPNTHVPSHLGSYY
Outline: (§1)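 Binding signal is defined as a hexamer's read frequency for one factor over its frequency for the tag-only sample. To obtain reads, GST-fused human transcription factors were expressed in yeast, captured on glutathione beads, barcoded with DNA and pooled with that sample. Pools met 200 nmole of a 16-mer random double-stranded DNA library in Tris/NaCl/DTT/glycerol buffer for 30 min at room temperature before washing, 0.1% formaldehyde crosslinking, proximity ligation (BsaI/T4 ligase, 1 h, 37 °C), PCR and Illumina NextSeq500 sequencing.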

[2] = target: T2, ELK1 (Homo sapiens, UniProt P19419 1-428); conditions: protein: recombinant; tags: N-terminal GST; dsDNA, one strand shown
T2 sequence: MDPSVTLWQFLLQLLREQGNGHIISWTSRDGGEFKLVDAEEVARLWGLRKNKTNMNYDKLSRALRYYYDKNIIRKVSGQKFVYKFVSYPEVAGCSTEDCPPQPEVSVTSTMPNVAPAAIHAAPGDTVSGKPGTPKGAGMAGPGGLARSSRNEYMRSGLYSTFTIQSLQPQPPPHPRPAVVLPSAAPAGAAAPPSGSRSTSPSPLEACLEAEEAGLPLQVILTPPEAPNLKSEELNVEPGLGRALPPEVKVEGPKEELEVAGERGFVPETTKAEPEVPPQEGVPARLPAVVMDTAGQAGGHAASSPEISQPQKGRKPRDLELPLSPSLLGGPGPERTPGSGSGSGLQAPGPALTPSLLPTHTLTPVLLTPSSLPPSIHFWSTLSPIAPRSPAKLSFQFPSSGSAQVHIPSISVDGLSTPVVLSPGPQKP
Outline: as §1

[3] = target: T3, GABPA (Homo sapiens, UniProt Q06546 1-454); conditions: protein: recombinant; tags: N-terminal GST; dsDNA, one strand shown
T3 sequence: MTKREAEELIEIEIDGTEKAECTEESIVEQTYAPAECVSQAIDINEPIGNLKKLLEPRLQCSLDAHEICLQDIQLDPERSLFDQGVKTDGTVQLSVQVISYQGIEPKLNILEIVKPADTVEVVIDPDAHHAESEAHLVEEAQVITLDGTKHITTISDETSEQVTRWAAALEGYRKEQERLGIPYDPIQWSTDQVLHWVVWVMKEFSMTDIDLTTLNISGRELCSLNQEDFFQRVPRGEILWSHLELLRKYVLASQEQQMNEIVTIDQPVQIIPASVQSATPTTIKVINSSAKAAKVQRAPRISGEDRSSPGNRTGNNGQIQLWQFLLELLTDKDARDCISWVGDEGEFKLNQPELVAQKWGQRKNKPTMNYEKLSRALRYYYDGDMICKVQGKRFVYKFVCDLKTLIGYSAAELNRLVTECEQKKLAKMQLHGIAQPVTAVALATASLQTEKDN
Outline: as §1

[4] = target: T4, ERG (Homo sapiens, UniProt P11308 1-479); conditions: protein: recombinant; tags: N-terminal GST; dsDNA, one strand shown
T4 sequence: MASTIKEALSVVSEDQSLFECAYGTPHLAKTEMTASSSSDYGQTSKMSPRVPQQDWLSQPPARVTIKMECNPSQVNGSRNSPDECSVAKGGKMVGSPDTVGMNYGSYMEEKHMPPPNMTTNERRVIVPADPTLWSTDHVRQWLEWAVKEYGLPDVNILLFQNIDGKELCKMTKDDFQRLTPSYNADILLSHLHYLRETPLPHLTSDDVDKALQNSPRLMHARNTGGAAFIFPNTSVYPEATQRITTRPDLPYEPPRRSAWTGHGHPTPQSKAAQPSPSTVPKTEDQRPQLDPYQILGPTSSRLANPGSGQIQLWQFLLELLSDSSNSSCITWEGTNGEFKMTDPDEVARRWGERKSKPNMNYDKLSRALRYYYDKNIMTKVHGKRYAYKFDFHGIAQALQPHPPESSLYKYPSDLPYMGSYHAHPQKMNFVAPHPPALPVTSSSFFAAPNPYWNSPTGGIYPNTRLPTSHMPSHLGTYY
Outline: as §1

[5] = target: ELF1 (Homo sapiens, UniProt P32519 1-619); conditions: protein: recombinant; tags: N-terminal GST; dsDNA, one strand shown
ELF1, sequence (P32519 whole entry): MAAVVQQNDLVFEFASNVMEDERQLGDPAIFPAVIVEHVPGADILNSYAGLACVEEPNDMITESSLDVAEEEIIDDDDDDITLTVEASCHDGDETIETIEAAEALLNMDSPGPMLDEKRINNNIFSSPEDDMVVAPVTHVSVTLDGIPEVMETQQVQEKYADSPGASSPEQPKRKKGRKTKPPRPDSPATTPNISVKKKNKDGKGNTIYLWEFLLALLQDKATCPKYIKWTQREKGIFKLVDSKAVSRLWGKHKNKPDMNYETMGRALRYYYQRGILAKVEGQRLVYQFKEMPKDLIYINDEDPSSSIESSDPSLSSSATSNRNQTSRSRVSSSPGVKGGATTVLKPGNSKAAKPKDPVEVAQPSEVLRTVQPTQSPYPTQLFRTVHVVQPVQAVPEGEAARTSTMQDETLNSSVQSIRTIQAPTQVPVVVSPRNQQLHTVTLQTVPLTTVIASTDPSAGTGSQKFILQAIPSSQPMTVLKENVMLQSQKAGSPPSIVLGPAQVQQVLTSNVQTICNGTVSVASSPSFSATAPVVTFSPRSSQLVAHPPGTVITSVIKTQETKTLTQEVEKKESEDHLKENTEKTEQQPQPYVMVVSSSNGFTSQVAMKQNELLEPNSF
Outline: as §1

[6] = target: T5, EHF (Homo sapiens, UniProt Q9NZC4 1-300); conditions: protein: recombinant; tags: N-terminal GST; dsDNA, one strand shown
T5 sequence: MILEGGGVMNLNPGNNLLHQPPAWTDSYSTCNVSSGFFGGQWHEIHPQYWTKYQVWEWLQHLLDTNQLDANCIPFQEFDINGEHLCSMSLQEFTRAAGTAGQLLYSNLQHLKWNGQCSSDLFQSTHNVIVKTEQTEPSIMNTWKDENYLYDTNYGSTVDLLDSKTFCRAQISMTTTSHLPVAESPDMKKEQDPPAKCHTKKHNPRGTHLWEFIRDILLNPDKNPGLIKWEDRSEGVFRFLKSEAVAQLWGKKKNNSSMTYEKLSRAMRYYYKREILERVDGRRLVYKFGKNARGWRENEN
Outline: as §1

[7] = target: SPIB (Homo sapiens, UniProt Q01892 1-262); conditions: protein: recombinant; tags: N-terminal GST; dsDNA, one strand shown
SPIB, sequence (Q01892 whole entry): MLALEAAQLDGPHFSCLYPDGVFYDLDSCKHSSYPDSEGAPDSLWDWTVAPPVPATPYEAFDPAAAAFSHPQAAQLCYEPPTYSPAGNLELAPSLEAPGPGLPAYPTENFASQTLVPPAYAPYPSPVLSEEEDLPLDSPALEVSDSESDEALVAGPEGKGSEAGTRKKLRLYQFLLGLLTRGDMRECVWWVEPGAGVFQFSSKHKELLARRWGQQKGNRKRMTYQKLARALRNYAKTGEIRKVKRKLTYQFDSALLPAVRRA
Outline: as §1

[8] = target: T6, ELK3 (Homo sapiens, UniProt P41970 1-407); conditions: protein: recombinant; tags: N-terminal GST; dsDNA, one strand shown
T6 sequence: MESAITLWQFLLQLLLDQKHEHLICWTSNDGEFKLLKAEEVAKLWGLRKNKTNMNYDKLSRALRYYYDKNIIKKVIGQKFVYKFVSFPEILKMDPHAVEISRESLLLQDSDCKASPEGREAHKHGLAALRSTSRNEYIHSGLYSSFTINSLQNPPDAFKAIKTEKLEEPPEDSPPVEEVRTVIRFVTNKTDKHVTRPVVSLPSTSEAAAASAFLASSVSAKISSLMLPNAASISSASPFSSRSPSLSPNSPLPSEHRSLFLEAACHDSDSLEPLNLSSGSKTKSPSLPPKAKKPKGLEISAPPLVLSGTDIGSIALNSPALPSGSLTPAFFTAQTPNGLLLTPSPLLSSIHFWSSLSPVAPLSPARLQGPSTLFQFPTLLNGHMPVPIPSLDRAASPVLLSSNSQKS
Outline: as §1

[9] = target: T7, FEV (Homo sapiens, UniProt Q99581 1-238); conditions: protein: recombinant; tags: N-terminal GST; dsDNA, one strand shown
T7 sequence: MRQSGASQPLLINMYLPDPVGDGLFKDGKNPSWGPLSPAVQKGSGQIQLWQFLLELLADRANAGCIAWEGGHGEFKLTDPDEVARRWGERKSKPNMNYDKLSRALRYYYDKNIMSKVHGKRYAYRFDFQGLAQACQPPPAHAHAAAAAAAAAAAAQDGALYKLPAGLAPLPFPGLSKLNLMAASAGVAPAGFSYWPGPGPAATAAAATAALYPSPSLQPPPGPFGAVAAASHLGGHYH
Outline: as §1

[10] = target: ETV5 (Homo sapiens, UniProt P41161 1-510); conditions: protein: recombinant; tags: N-terminal GST; dsDNA, one strand shown
ETV5, sequence (P41161 whole entry): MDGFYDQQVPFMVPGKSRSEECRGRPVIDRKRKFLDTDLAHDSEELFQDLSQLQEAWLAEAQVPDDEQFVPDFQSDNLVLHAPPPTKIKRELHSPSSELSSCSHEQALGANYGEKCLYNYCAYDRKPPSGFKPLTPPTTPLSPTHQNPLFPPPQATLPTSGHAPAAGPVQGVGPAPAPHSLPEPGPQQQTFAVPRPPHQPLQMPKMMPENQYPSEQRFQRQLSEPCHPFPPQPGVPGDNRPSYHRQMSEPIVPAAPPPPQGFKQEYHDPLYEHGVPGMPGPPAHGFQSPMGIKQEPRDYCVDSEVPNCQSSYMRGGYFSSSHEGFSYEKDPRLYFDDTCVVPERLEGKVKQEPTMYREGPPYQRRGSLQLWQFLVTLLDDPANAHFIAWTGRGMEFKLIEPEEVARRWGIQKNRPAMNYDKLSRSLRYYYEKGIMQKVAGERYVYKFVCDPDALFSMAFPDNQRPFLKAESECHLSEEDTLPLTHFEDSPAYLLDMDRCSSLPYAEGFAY
Outline: as §1

[11] = target: HSF1 (Homo sapiens, UniProt Q00613 1-529); conditions: protein: recombinant; tags: N-terminal GST; chain copies: 3; dsDNA, one strand shown
HSF1, sequence (Q00613 whole entry): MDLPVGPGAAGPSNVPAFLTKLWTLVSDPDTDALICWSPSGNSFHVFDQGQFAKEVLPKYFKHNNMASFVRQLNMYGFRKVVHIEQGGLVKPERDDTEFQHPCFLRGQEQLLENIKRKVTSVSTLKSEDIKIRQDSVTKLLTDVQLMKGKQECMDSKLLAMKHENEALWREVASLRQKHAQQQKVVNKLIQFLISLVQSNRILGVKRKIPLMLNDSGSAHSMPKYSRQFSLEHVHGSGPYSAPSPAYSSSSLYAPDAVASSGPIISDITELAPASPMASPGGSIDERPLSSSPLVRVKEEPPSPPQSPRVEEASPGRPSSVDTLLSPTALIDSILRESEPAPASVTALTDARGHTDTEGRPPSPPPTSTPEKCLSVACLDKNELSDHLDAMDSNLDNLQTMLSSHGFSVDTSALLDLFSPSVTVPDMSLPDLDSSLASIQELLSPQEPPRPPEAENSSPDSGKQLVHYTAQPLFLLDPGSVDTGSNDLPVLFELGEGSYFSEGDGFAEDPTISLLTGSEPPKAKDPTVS
Outline: as §1

[12] = target: T8, SPIC (Homo sapiens, UniProt Q8N5J4 1-248); conditions: protein: recombinant; tags: N-terminal GST; dsDNA, one strand shown
T8 sequence: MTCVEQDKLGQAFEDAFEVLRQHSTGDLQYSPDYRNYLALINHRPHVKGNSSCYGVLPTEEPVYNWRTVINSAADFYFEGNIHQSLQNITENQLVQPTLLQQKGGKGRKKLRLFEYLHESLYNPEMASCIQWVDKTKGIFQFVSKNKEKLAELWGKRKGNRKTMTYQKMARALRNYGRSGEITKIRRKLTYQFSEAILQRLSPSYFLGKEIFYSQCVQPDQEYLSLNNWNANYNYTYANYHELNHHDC
Outline: as §1

[13] = target: ELF4 (Homo sapiens, UniProt Q99607 1-663); conditions: protein: recombinant; tags: N-terminal GST; dsDNA, one strand shown
ELF4, sequence (Q99607 whole entry): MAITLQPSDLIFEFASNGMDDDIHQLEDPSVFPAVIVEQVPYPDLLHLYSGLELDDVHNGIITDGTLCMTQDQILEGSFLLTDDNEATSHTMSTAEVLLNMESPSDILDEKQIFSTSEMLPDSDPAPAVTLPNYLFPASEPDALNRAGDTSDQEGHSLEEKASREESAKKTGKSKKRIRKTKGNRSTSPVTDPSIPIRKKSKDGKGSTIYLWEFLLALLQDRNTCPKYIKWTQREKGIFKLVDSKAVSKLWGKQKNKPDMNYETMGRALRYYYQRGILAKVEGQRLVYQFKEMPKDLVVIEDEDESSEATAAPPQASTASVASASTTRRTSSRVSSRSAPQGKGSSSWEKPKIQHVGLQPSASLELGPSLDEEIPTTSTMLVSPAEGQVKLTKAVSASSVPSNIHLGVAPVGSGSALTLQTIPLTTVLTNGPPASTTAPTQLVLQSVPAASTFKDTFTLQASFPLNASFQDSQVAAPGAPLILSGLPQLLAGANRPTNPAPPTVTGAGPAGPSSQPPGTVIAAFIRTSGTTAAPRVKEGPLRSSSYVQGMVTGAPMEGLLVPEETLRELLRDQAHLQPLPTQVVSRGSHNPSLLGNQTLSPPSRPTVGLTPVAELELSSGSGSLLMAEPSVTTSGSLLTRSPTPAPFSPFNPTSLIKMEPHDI
Outline: as §1

[14] = target: T9, ELK4 (Homo sapiens, UniProt P28324-2 1-405); conditions: protein: recombinant; tags: N-terminal GST; dsDNA, one strand shown
T9 sequence: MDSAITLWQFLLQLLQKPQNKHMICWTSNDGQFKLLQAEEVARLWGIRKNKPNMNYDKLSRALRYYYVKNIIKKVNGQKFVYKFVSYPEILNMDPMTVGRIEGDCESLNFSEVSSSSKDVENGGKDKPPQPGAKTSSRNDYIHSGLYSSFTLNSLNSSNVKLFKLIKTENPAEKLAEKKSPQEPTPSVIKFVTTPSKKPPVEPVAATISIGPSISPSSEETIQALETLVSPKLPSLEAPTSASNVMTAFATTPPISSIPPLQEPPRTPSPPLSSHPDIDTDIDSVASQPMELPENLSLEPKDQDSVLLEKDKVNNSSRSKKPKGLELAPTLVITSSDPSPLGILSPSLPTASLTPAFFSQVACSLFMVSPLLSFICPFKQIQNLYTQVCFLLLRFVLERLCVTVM
Outline: as §1

[15] = target: T10, ETV2 (Homo sapiens, UniProt O00321 1-342); conditions: protein: recombinant; tags: N-terminal GST; dsDNA, one strand shown
T10 sequence: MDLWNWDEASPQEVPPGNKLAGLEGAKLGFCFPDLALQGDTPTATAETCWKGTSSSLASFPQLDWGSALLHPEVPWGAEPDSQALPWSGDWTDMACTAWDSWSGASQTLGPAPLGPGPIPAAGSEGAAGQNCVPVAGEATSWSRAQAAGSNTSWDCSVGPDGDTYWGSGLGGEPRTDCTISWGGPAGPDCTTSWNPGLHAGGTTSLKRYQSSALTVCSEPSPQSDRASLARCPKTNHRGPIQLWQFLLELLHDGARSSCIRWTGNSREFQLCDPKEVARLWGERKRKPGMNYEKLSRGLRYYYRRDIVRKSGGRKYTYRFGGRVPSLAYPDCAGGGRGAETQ
Outline: as §1

[16] = target: ETV1 (Homo sapiens, UniProt P50549 1-477); conditions: protein: recombinant; tags: N-terminal GST; dsDNA, one strand shown
ETV1, sequence (P50549 whole entry): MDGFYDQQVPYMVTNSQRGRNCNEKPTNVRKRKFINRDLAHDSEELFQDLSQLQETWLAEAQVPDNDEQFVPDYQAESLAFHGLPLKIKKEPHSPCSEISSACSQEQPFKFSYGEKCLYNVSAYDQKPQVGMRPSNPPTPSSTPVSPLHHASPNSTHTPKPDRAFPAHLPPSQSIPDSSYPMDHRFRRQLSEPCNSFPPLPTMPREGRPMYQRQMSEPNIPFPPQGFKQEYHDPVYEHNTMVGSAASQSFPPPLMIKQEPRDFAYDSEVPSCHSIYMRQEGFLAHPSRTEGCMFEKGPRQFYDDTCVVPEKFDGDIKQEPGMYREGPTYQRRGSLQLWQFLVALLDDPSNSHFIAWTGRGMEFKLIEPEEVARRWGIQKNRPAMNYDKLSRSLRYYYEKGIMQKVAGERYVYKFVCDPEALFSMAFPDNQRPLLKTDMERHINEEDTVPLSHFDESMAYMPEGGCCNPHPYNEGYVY
Outline: as §1

Sequence: CGACGA
- binding signal [1]: 1.19 fold enrichment (6-mer frequency, TF over GST control)
- binding signal [2]: 1.03 fold enrichment (6-mer frequency, TF over GST control)
- binding signal [3]: 1.11 fold enrichment (6-mer frequency, TF over GST control)
- binding signal [4]: 1.18 fold enrichment (6-mer frequency, TF over GST control)
- binding signal [5]: 1.09 fold enrichment (6-mer frequency, TF over GST control)
- binding signal [6]: 1.14 fold enrichment (6-mer frequency, TF over GST control)
- binding signal [7]: 1.2 fold enrichment (6-mer frequency, TF over GST control)
- binding signal [8]: 1.2 fold enrichment (6-mer frequency, TF over GST control)
- binding signal [9]: 1.1 fold enrichment (6-mer frequency, TF over GST control)
- binding signal [10]: 1.15 fold enrichment (6-mer frequency, TF over GST control)
- binding signal [11]: 1.16 fold enrichment (6-mer frequency, TF over GST control)
- binding signal [12]: 1.2 fold enrichment (6-mer frequency, TF over GST control)
- binding signal [13]: 1.17 fold enrichment (6-mer frequency, TF over GST control)
- binding signal [14]: 1.08 fold enrichment (6-mer frequency, TF over GST control)
- binding signal [15]: 1.01 fold enrichment (6-mer frequency, TF over GST control)
- binding signal [16]: 1.07 fold enrichment (6-mer frequency, TF over GST control)
